In the library only some 11% were active in any assay of this set; here they are far more common.
AmpC inh no detg – inhibitors of E. coli AmpC beta-lactamase without detergent; 330,000 tested, 0.52% active; Potency, µM (titrated, usually from 57.1 µM), without a hit: top-dose activity change, negative = inhibition, usual class: inhibitors; P00811; AID 485341; AmpC nitrocefin hydrolysis, absorbance 480 nm, 0.0001% Triton;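 further: plate controls were no compound for no effect and no enzyme for full effect; nearly all actives have a fitted effect of over 20% in size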
Target sequence (P00811 whole entry, looked up): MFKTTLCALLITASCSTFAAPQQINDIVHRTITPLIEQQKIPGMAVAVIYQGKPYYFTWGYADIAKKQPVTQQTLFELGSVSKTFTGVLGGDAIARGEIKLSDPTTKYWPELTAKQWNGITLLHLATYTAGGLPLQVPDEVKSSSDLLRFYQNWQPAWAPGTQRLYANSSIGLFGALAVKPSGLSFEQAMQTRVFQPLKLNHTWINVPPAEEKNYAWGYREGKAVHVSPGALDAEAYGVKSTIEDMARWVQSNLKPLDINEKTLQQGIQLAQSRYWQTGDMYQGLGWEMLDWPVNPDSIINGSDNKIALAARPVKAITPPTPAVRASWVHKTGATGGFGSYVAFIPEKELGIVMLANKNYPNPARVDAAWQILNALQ
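AmpC (5.3 nM in the dispensed reagent) in 20 mM phosphate pH 7.0 with 0.01% (detergent screen) or 0.0001% Triton X-100 was preincubated with compounds for 15 min at room temperature. Nitrocefin was then added from an 800 uM solution, and hydrolysis was followed at 480 nm.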
AMA1 RON2 block – AMA1-RON2 (P. falciparum) interaction inhibition | AlphaScreen AMA1-biotinylated RON2 peptide binding | Potency, µM (top dose mostly 58.2 µM), without a hit: at the top dose activity change, negative = inhibition, hits mostly inhibitors | 360,000 tested, 0.2% active;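 further: 0% = vehicle wells and -100% = peptide control; nearly all actives have a fitted effect of over 45% in size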
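AMA1 (3D7) with his tag at 25 nM final met compounds first, then biotinylated RON2 peptide at 25 nM; detection used donor plus acceptor beads, 10 µg/mL apiece, read by AlphaScreen after 30 min at room temperature.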
Pf growth 96h – P. falciparum growth inhibition at 96 hours. P. falciparum luciferase reporter growth, 96 h. Potency, µM (top dose mostly 28.7 µM), for inactives: at the top dose activity change, negative = inhibition, hits mostly inhibitors. 320,000 tested, 6.9% active. AID 504834
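P. falciparum expressing integrated firefly luciferase grown in erythrocytes (2% hematocrit, 0.05% parasitemia final) with compounds for 96 hours at 37 C, 5% CO2. Growth inhibition read as loss of luminescence after adding luciferase detection reagent.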
HCV inh – blocks hepatitis C virus; Huh7.5.1 HCVcc-Cre infection, luciferase reporter, 44 h; Potency, µM (series often up to 41.8 µM), for the others: at the top dose activity change, negative = inhibition, usual class: inhibitors; 340,000 tested, 3.4% active
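Infectious HCVcc-Cre (~0.5 moi) was added to cells just after compound, with cells seeded 4 h earlier at 1,000 per well. Luciferase activity after 44 h culture reported infection; substrate was incubated 15 min at room temperature before reading.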
AmpC detergent – inhibitors of E. coli AmpC beta-lactamase with detergent | Potency, µM (doses to about 114 µM), for inactives: top-dose activity change, negative = inhibition, hits mostly inhibitors | AmpC hydrolysis of nitrocefin, absorbance 480 nm, 0.01% Triton | P00811 | AID 485294 | 370,000 tested, 0.041% active;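 further: 0% = no-compound wells and -100% = no-enzyme wells; nearly all actives have a fitted effect of over 25% in size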
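20 mM phosphate pH 7.0 + 0.01% (detergent screen) or 0.0001% Triton X-100; 5.3 nM AmpC reagent; cpd preinc 15 min RT; nitrocefin (800 uM stock) to start; A480 q20 s × 4 min; Activity was normalised to no-enzyme and no-compound control wells.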
Pf growth 48h – inhibits P. falciparum growth in the first generation, 48 h; AID 504832; P. falciparum luciferase growth in erythrocytes, 48 h; 310,000 tested, 5.9% active; Potency, µM (doses to about 28.7 µM), for inactives: at the top dose activity change, negative = inhibition, actives largely listed as inhibitors
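Here the parasites carry a stable luciferase gene and grow inside erythrocytes in Albumax-based RPMI medium with compound for one erythrocytic cycle. Activity is scored as loss of luminescent signal.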
Active calls of the source: *; ? = inconclusive; · = no result given; [ ] = remark or other dose. The call rests on the fitted dose curve; in most records, active means well fitted curve in the direction sought with a large enough effect; inconclusive means small, poorly fitted or top-dose-only effect, or another doubt; inactive means no such curve, though single readings can be large; an effect the other way counts as inactive or inconclusive. Unless noted, on the % scale 0 is the no-effect control and ±100 the full control effect; potency means the concentration at half of the fitted maximal effect.

SMILES	AmpC inh no detg	AMA1 RON2 block	Pf growth 96h	HCV inh	AmpC detergent	Pf growth 48h
COc1ccc(C)cc1NC(=O)Nc1nnc(N2CCCCC2)s1	·	·	·	·	-2.5%	·
Cc1ccc(CNC(=O)c2ccc(CN3CC(=O)N4CCCCC4C3=O)cc2)cc1 (stereo unspecified)	·	·	·	·	21.3%	·
COc1ccc(C(=O)N2CCc3cc(OC)c(OC)cc3C2COc2ccccc2OC)cc1 (stereo unspecified)	·	·	·	·	5.0%	·
COc1ccc(Oc2nc3ccccc3n3cccc23)cc1	-9.2%	-2.2%	31.4%	11.2µM*	2.8%	3.3%
CCN(CC)c1nn2c(=O)c(C(=O)NCc3ccc(F)cc3)cnc2s1	·	·	·	·	25.8%	·
CCCC(=O)NC(c1ccc(OCC)cc1)c1ccc(OC)c(OC)c1 (stereo unspecified)	28.1%	-15.0%	3.2%	-12.3%	0.6%	?
Cc1ccc(Cl)cc1NC(=O)Cn1c(=O)n(CCC(=O)NCc2ccc3c(c2)OCO3)c(=O)c2sccc21	·	·	·	·	-7.0%	·
Cc1ccc2nc(-c3cc(NC(=O)COc4ccc(C)c(C)c4)ccc3Cl)oc2c1	·	·	·	·	-2.5%	·
COC(=O)c1ccc(COC(=O)CNC(=O)c2ccco2)cc1	-15.6%	17.7%	·	-5.0%	2.0%	29.6%
CCCCn1c(NCc2ccccc2NS(=O)(=O)c2ccc(C)cc2)nc2ccccc21	-33.9%	-1.6%	48.3%	?	3.4%	?
O=C(Cn1c(=O)c2cccn2c2ccc(F)cc21)N1CCN(c2ccccc2)CC1	·	·	·	·	22.9%	·
COCc1cc(Sc2ccc(OC)cc2)nc(-c2ccccc2)n1	-9.6%	-3.7%	?	?	-3.7%	?
CCOc1ccc(NC(=O)C(C)Oc2ccccc2C(=O)Nc2ccc(C)c(Cl)c2)cc1 (stereo unspecified)	-5.4%	2.2%	?	11.2µM*	-8.7%	?
Cc1c(Cl)cccc1NC(=S)NNc1ncc(C(F)(F)F)cc1Cl	-34.4%	88.8%	9.28µM*	?	-12.3%	·
Cc1cccn2c(=O)c3cc(C(=O)NCCN4CCOCC4)c(=N)n(Cc4ccc(F)cc4)c3nc12	110.4%	79.2%	3.7µM*	?	3.6%	?
CCC1=C(OC(=O)N(CC)CC)N2C(=O)OC(=NCC3CC3)[C@]2(Cc2ccccc2)[C@H]2C1=CC[C@H]1C(=O)N(CC(=O)OC)C(=O)[C@H]12	209.6%	-6.4%	7.38µM*	1.7%	0.6%	5.86µM*
CCOC(=O)C1CCCN(C2CCN(Cc3nc(-c4ccccc4)no3)CC2)C1 (stereo unspecified)	44.6%	-14.8%	33.8%	1.6%	0.2%	-13.4%
COc1ccc(-n2c(=S)[nH]c3cc(C(=O)Nc4ccc(C)c(F)c4)ccc3c2=O)c(OC)c1	-22.4%	60.3%	-17.1%	11.2µM*	-1.3%	-14.2%
FC(F)(F)c1ccc2c(c1)N(CCCN1CCN(CCCl)CC1)c1ccccc1S2	249.1%	?	·	?	3.1%	9.28µM*
COc1ccc(C(C)n2c(C)c3c(C)nnc(C)c3c2C)cc1 (stereo unspecified)	124.5%	-3.6%	?	?	?	?
Cc1ccc(N/N=C/c2ccc(N3CCOCC3)cc2)cc1C	0.2%	-11.6%	10.4µM*	-7.1%	-7.1%	-16.4%
Cc1ccccc1OCC(=O)Nc1ccc(-c2nc3cc(Cl)cc(Cl)c3o2)cc1	·	·	·	·	14.2%	·
COc1ccc(C#Cc2c(C=O)n(C)c3ccccc23)cc1	-15.7%	241.0%	?	10µM*	-14.0%	?
COc1ccc(C#Cc2ccc3c(=O)c4ccccc4n(C)c3c2)cc1	-23.4%	30.5%	8.28µM*	2.2%	3.7%	-41.3%
NC1CCCCC1N=Cc1c(O)n(CCc2ccc(F)cc2)c(=O)[nH]c1=O (stereo unspecified)	-2.7%	2.3%	4.65µM*	?	0.9%	?
COc1ccc(OC)c(-n2c(SC)nnc2-c2c[nH]c3ccccc23)c1	-9.8%	-3.4%	4.15µM*	8.8%	-11.5%	·
COc1cc2c(cc1OC)CN(CC(=O)Nc1ccc(Cl)c(S(=O)(=O)N(C)C)c1)CC2	50.1%	·	?	·	-4.6%	13.1µM*
